Results as given in the supplement of paper PMC3334620.
Whole data set: some 33,000 sequences, median “E-score (-0.5 to 0.5)” near -0.054, cut for the highest 2% near 0.39. Shown is part of a subset that was picked to be rich in the highest values.

Biological target: Ylr278c (UniProt Q05854)
Test: PBM E-score (8-mer binding enrichment) (E-score (-0.5 to 0.5)); higher = stronger / more preferred TF binding
Settings: protein concentration: 200 nM; construct: GST-DNA-binding domain
Description: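 Universal 'all 10-mer' protein binding microarrays (Agilent AMADID 015681) probed with GST-tagged S. cerevisiae TFs (full-length or DBD) made by in vitro transcription/translation (PURExpress), about 100-200 nM. Bound TF was detected with fluorescent anti-GST. Each ungapped 8-mer (which stands for itself and its reverse complement) is scored by the PBM enrichment score (E-score), a modified Wilcoxon-Mann-Whitney statistic from -0.5 to +0.5, computed with the Universal PBM Analysis Suite. Scale: above 0.35 generally sequence-specific binding.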

Sequence of UniProt Q05854 (Q05854 whole entry): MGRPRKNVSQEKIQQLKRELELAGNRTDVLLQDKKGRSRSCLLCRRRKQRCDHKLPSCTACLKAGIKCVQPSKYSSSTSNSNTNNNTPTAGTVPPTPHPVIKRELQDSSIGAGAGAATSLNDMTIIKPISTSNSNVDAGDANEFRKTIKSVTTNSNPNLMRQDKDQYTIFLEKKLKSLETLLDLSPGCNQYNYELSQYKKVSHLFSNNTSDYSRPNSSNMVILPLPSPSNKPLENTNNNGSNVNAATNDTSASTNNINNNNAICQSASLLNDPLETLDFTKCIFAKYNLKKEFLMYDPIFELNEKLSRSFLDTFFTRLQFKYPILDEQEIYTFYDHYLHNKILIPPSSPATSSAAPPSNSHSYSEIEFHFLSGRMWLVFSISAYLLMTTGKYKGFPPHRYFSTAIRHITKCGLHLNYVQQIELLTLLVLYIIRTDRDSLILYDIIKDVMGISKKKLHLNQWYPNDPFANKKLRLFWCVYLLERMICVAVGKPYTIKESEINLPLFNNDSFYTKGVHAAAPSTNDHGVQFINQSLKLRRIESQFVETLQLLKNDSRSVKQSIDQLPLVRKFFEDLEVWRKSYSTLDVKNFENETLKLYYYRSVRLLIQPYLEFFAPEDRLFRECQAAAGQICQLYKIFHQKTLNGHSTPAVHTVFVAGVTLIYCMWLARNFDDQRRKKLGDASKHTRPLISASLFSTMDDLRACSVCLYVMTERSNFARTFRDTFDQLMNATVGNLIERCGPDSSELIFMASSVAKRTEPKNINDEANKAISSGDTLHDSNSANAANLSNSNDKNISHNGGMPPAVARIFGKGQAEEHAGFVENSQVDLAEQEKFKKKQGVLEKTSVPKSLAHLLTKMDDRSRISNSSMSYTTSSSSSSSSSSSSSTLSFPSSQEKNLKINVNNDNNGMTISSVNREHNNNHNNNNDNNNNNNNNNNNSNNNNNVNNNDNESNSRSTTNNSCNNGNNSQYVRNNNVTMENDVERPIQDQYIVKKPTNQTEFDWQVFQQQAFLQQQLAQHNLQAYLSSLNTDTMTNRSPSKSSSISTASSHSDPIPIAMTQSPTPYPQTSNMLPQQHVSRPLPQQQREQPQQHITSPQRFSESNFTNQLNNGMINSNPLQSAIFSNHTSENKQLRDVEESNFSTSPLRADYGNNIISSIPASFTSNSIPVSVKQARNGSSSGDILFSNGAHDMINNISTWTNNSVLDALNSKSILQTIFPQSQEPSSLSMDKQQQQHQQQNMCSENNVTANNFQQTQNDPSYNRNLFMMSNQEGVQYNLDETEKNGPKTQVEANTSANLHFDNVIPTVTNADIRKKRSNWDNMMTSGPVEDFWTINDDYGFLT

Row | Sequence | PBM E-score
1 | AGGACATA | -0.278
2 | ACTCCGTC | 0.459
3 | ACTCCTGG | -0.0351
4 | GCTCCAGA | -0.103
5 | AATACCGG | 0.416
6 | GTACCGGA | 0.415
7 | TATGTTCA | -0.0845
8 | AGTCCGCG | 0.369
9 | ACTCTGGA | -0.117
10 | AGAACTCC | 0.276
11 | ATGTTCCA | -0.162
12 | GAGGGAGA | -0.145
13 | GAGGAGTA | 0.0495
14 | AGGCGGAC | 0.386
15 | CCCTGTCA | -0.228
16 | AAGCCACG | -0.0652
17 | ATCGCCAC | -0.0201
18 | ACCGCGGG | 0.299
19 | CGCCAAAC | 0.0632
20 | TAGTCCAA | -0.0998
21 | GCTGGAGA | -0.271
22 | CCCTTAGA | -0.393
23 | GGGAGTAC | 0.0396
24 | GTAGGAGA | -0.0599
25 | AGTCCTAT | -0.0902
26 | CGGAGCGA | 0.415

Row | Sequence | PBM E-score
27 | ATTGGCCC | -0.211
28 | CACCGGAA | 0.427
29 | ATAGTGAT | -0.203
30 | CGATCGGC | 0.282
31 | ATAGCTCG | -0.0396
32 | CCCCGACC | 0.28
33 | ACGCGAAC | -0.00887
34 | ATGCTCCG | 0.425
35 | CTCGGAAA | 0.374
36 | GACGGTAA | 0.127
37 | GAACTACC | 0.0269
38 | CAACACTC | 0.133
39 | ACCCCCGG | 0.334
40 | AGTTCGGC | 0.185
41 | AGTAAGTG | -0.128
42 | AAACCCGA | 0.384
43 | AGCCCGGA | 0.448
44 | CATGCCGG | 0.368
45 | CCCGGCCA | 0.267
46 | ACTTGACG | -0.135
47 | CTTTGGTA | -0.0286
48 | ATTCCGGC | 0.463
49 | TCCGAACA | 0.429
50 | GTCAACTA | -0.084
51 | ACGCTCCC | 0.0269
52 | AAGGCCGG | 0.434

Row | Sequence | PBM E-score
53 | CAGTCGGA | 0.357
54 | CGGCGTTC | 0.378
55 | AGGAGTTC | 0.109
56 | AATCCTAT | 0.181
57 | CCTAGTAA | 0.00285
58 | CCCGGGCG | 0.291
59 | CCGGAGAA | 0.489
60 | CCCGGGAC | 0.394
61 | GCGGTGAC | 0.0764
62 | ACTACTCG | 0.0653
63 | AACCGATA | 0.0662
64 | GCCGGCGA | 0.385
65 | CCTCCGAG | 0.426
66 | CACCGGCA | 0.328
67 | AGAGATGC | -0.0846
68 | CGCCGTAG | 0.193
69 | CTCTGCTA | -0.128
70 | GCGGTGTA | 0.132
71 | GAGCAAAC | 0.0239
72 | GACGGAAC | 0.192
73 | GCGGAGTA | 0.449
74 | GGGAGATA | -0.0385
75 | CCCCGAGG | 0.245
76 | GGGCGGAC | 0.399
77 | AATCTATG | -0.0536
78 | CTTCGCAC | -0.164

Row | Sequence | PBM E-score
79 | GAACCGTA | -0.0428
80 | CATGCTCA | -0.115
81 | ACTCTAAT | -0.121
82 | ACTAGTGG | -0.0388
83 | CGGAGGAA | 0.436
84 | GGTCCGCA | 0.278
85 | CGTCGGAC | 0.397
86 | AATTCCCT | -0.103
87 | GTGTCGCA | 0.00208
88 | AAATCTGT | -0.0526
89 | GCAGGTCA | -0.134
90 | ATCCGAAC | 0.344
91 | CATAGCCA | -0.115
92 | ACGGACGA | 0.177
93 | AAATATCT | 0.00279
94 | CGAGCTGC | -0.00491
95 | CTGGAGAC | -0.222
96 | ATTCCAAC | -0.176
97 | GGAACTCC | 0.393
98 | TGGAGACA | -0.227
99 | CGCTTCTC | 0.168
100 | ACAAAAGG | 0.0804
101 | GAGTCCGC | 0.363
102 | TAATCGAA | -0.0147
103 | GGGATCCC | 0.325
104 | CGGACTTA | 0.452

Row | Sequence | PBM E-score
105 | AGCTCCGA | 0.47
106 | ACCTCTGC | -0.209
107 | AATTCCGC | 0.456
108 | CCACATCC | 0.0271
109 | CACCGCGC | 0.201
110 | AATCCGAG | 0.288
111 | CGGAGCAC | 0.391
112 | ACATTGGT | -0.1
113 | ACTAGAAT | -0.0455
114 | CAATTCCC | 0.19
115 | ACCGCGGA | 0.407
116 | CAGGAGGC | -0.0031
117 | CTCGGACC | 0.365
118 | CGTGGCCC | -0.0746
119 | CGTGAACG | -0.0842
120 | ACCAGGGC | -0.178
121 | GAGGCCGA | 0.217
122 | GGCACTAC | -0.0733
123 | ACGCCGAC | 0.343
124 | CCTCAAAG | -0.271
125 | ACCGGCCT | 0.179
126 | CAACTCTC | -0.0583
127 | ACTTCCGG | 0.435
128 | ACTCGGTG | 0.0389
129 | GTACCGCA | 0.164
130 | AATATGCC | -0.0168

Row | Sequence | PBM E-score
131 | ACTAGCTC | -0.157
132 | CGGACCAC | 0.293
133 | AGCCGGAG | 0.455
134 | CGAGTCAG | -0.151
135 | CTAGATAG | -0.28
136 | AGATCGGG | 0.222
137 | AGGAGCGC | -0.0703
138 | ATGCTCCA | -0.0254
139 | AATTGCAC | -0.054
140 | AGCCTCCG | 0.381
141 | ACTCCACA | -0.0234
142 | TAGTTTCA | -0.0254
143 | AACCTCCC | 0.0351
144 | AAGTCCCT | -0.213
145 | GCCGATAA | 0.301
146 | ACTTTGCT | -0.141
147 | ATGGGAGA | -0.309
148 | CAATTCCA | -0.0617
149 | AGCTCCAC | -0.0221
150 | GAGCCTCA | -0.171
151 | AGGGAGAT | -0.207
152 | GATCGGTA | 0.265
153 | CGGAATAC | 0.423
154 | CGGACTCA | 0.384
155 | AATGCGGT | 0.116
156 | CCGGACCG | 0.426

Row | Sequence | PBM E-score
157 | AAAAGCCT | -0.224
158 | CTTTCCGC | 0.332
159 | ACGCTACT | 0.0556
160 | CGTCCACC | -0.00012
161 | AAGGCCGA | 0.4
162 | CGTTCGGC | 0.235
163 | GGGATTAA | 0.223
164 | CAGCCGGG | 0.166
165 | AATTCTCC | 0.407
166 | CATCCGAG | 0.193
167 | GACTCCAA | -0.221
168 | AACAAGCA | 0.0514
169 | GGAGTTAC | 0.399
170 | ACGGACAT | 0.392
171 | AGCGGACA | 0.294
172 | AAAATCGA | -0.177
173 | GCGTCGGA | 0.438
174 | ACCTCCGG | 0.47
175 | GCAGACGA | -0.119
176 | AAGTCCGA | 0.483
177 | CAGAGGAC | -0.187
